Measured values as given in ChEMBL document CHEMBL4513216, “Probing the Open Global Health Chemical Diversity Library for Multistage-Active Starting Points for Next-Generation Antimalarials” (ACS Infect Dis, 2020).
The campaign covered roughly 69,000 compounds. About 8,600 (12%) showed an effect of 50% or more. For the sample, strong results were picked, then their nearest neighbours and some compounds at random.

These compounds were tested on Plasmodium berghei (assay: Screen against P. berghei liver stage (PbLuc), transformed with Luciferase, at 10uM). Details: tested at 10 uM.
Format: functional, HepG2

SMILES	INHIBITION
CSCC(=O)N1CCCC(c2cc(C)[nH]n2)C1 (stereo not drawn)	28%
COCCn1cnnc1C1CCCN(c2cnccn2)C1 (stereo not drawn)	30.4%
Cc1nc(-c2cccs2)ccc1C(=O)N1CCN(CC(C)O)CC1 (stereo not drawn)	55.4%
COCCNC(=O)C1CN(Cc2cccnc2)Cc2ccnn2C1 (stereo not drawn)	35.7%
COc1ccc(CN2CCCC2)cc1Oc1ccc(NC(C)=O)cc1	-5.47%
Cc1cc(C)n(CC2CN(Cc3cccc(C#N)c3)CCO2)n1 (stereo not drawn)	-8.11%
CN(Cc1cc(Br)cs1)Cc1nnsc1Cl	46.3%
Cc1nccn1-c1ccc(C(C)Nc2cnn(C)c(=O)c2Cl)cc1 (stereo not drawn)	52.6%
O=C1CCCN1Cc1nnn2c1CN(c1cccnc1)CCC2	6.67%
CCOc1ccc(CC(=O)N2CCN(c3nccn3C)CC2)cc1	15%
Fc1ccc(F)c(CN2CCC(c3cc4ncccc4cn3)CC2)c1	63.8%
CC(NC(=O)CNCCn1cccn1)c1ccc2c(c1)OCCO2 (stereo not drawn)	24.8%
COc1c(CNCc2cccnc2N2CCCCC2)c(C)nn1C	-91.6%
Cc1nocc1C(=O)N1CCc2c(CN(C)C)nn(C)c2C1	-1.12%
Cc1cc(C)c(C(=O)N2CCC3(CCCNC3)C2)cc1C (stereo not drawn)	-35.8%
CCCc1nc(NCCCn2cccn2)c2c(n1)c(C)nn2CC	27.5%
CC(NC1(CNC(=O)OC(C)(C)C)CCOCC1)c1ccccc1 (stereo not drawn)	36.6%
Cc1nc(C(=O)N2CCN(S(C)(=O)=O)CC2)c(-c2cccc(F)c2)s1	17.7%
CN1CCN(C(=O)c2n[nH]c3c2CN(Cc2nccs2)CC3)CC1	-105%
CN(CCO)Cc1nnc(C2CCN(CC3[C@H]4CNC[C@@H]34)CC2)n1C (stereo partly drawn)	-3.55%
O=C(Cc1c(F)cccc1Cl)Nc1cccc(N2CCCC2)c1	43.4%
OCCC1CN(c2ncnc3[nH]cnc23)CCN1Cc1ccccc1 (stereo not drawn)	62.4%
CCc1nc(CN2CCCN(C(=O)CC(F)(F)F)CC2)cs1	-19.4%
CCN(CC)c1ccc2ccc(C(=O)NC3CC3)cn12	24.6%
COCC1CN(Cc2ccc(C)s2)Cc2nnn(C)c21 (stereo not drawn)	21.4%
N#Cc1cnc2ccccc2c1N1CCC(C(=O)O)CC1	35.7%
CC(C)C1CN(c2ncccn2)CCC(=O)N1CC1CC1 (stereo not drawn)	9.63%

SMILES	INHIBITION
N#Cc1ccc(C(=O)O)nc1C=Cc1cccc(F)c1	-23.2%
Cc1ccc(CN(C)C(=O)CN2CCCC(Cn3cncn3)C2)o1 (stereo not drawn)	15.6%
CC(CC#N)N(C)Cc1ccccc1F (stereo not drawn)	30.9%
CC(C)n1nc(CN2CCCC2=O)c2c1CN(C(=O)c1ccc[nH]1)C2	7.67%
CCc1ncc(C(=O)N2CCn3c(CC)nnc3C2)s1	53.9%
Cc1ncsc1-c1nnc(C2CCN(Cc3ccccc3)CC2)o1	27.8%
COc1ccc(C)cc1CN1CCC(c2cc3ncccc3cn2)CC1	87.9%
CCn1nc(C)c(CN(C)S(=O)(=O)c2cnn(C)c2)c1C	6.83%
O=C(CN1CCCC1COc1ccccc1)NCc1ccccn1 (stereo not drawn)	38.2%
NC(=O)C1CCN(C(=O)c2cc(-n3cnnn3)ccc2Cl)CC1	28.4%
Cc1ccsc1CN(C)c1cc(N2CCCC2CO)ncn1 (stereo not drawn)	18.6%
O=C(Cc1cccnc1)NCCS(=O)(=O)c1ccccc1F	33.7%
CCC(C)NC(=O)CS(=O)(=O)Cc1cc(Cl)c2c(c1)OCCCO2 (stereo not drawn)	-58.7%
CCc1noc(C(C)N2CCN(C)CC2)n1 (stereo not drawn)	-5.25%
CCc1nnc(Nc2cccc(C3CCN(C(C)=O)CC3)n2)s1	-28.6%
CCc1nc(CNc2cc(Cl)ccc2OCC2CCCO2)no1 (stereo not drawn)	93.1%
COc1ccc2c(c1)C(C(=O)N(C)CCc1scnc1C)CC(=O)N2 (stereo not drawn)	44.3%
N#Cc1c(Cl)nsc1NCc1ccc(N2CCCC(C(N)=O)C2)cc1 (stereo not drawn)	26.6%
O=c1[nH]c2ccc(S(=O)(=O)N(CCO)Cc3ccncc3)cc2[nH]1	17.5%
CC(CCc1ccccc1)NC(=O)CN1CCOCC1 (stereo not drawn)	20.8%
Cc1nc(Nc2nncs2)cc(C2CCCN2)n1 (stereo not drawn)	-8.275%
Cc1nc(C)c(C(=O)N2CCN(CCOc3ccccc3C)CC2)o1	66.3%
O=C(NCc1ccc(Cl)cc1)C1CCCN(c2ccc3nncn3n2)C1 (stereo not drawn)	15.7%
Cc1ccc(C(=O)N2CCc3c(CN4CCCC4)nn(C)c3C2)cc1C	44.3%
CCN1CCC[C@@H]1CNC(=O)c1cc(COc2ccccc2)[nH]n1	33.4%
Cc1noc(C)c1CC(=O)NCCN1CCN(S(C)(=O)=O)CC1	-47.8%
